High-throughput results from PubChem.
DRD3 agonist = D3 dopamine receptor (human) agonism; P35462; D3R DiscoveRx beta-arrestin cells, luminescence, 90 min; max activation, %; 410,000 compounds, 0.58% hits; AID 652048; in the data active means max activation above about 30%
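Agonist-mode cell screen: cells plated at 1500/well and incubated overnight at 37 °C, then exposed to library compounds for 90 min at 37 °C. Detection reagent was added for 30–60 min at room temperature, and luminescence was read.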
PTAP TSG101 blk = blocks PTAP/TSG101 interaction to inhibit HIV-1 budding | 340,000 tested, under 10 active | Q99816 | Potency, µM (doses to about 115 µM), actives largely listed as inhibitors | Fluorescence polarization, FITC-PTAP peptide / Tsg101 binding; active means well fitted inhibition curve with a large enough effect in the main read-out, with a control signal flat, not every such curve was filed as active; inconclusive means small, poorly fitted or top-dose-only effect, or effect the other way, or a change in a side signal; inactive means no such curve, though single readings can be large or run the other way
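FP read-out: FITC-PTAP peptide, 50 nM final, binding Tsg101 binding domain, 10 uM final; 20 min, r.t.; 10 mM HEPES pH 7.5, 0.15 M NaCl, 0.01% Tween 20, 3 mM EDTA, 0.1 mM TCEP.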
Rango complex inh = prevents formation of the Rango-importin beta complex. Q14974. Rango CFP/YFP FRET sensor + importin beta, 45 min. Potency, µM (doses to about 92.2 µM). 340,000 compounds, 0.031% hits. AID 540263; further: nearly all actives have a fitted effect of over 15% in size
Target sequence (Q14974 whole entry, looked up): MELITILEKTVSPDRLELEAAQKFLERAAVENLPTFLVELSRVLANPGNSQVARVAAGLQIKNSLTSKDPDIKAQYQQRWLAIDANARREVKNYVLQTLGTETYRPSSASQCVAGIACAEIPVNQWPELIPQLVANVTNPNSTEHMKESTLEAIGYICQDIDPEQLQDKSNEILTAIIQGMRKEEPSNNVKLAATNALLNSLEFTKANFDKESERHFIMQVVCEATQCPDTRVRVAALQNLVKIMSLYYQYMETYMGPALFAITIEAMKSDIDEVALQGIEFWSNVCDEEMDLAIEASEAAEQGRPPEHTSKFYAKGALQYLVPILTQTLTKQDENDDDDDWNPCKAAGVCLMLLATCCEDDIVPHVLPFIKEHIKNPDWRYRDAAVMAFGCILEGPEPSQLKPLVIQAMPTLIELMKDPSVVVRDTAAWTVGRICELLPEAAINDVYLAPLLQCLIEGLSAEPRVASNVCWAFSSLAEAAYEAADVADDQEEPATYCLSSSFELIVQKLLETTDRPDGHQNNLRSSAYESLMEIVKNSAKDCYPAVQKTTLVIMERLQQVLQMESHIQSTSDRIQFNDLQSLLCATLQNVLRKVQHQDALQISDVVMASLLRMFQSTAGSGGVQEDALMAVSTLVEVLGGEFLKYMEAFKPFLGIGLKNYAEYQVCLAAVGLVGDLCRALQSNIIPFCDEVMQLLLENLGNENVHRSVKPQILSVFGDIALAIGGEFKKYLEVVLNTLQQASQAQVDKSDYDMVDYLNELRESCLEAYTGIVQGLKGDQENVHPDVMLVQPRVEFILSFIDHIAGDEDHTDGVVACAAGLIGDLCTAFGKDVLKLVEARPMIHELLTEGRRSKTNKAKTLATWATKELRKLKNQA
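FRET biosensor (snurportin 1 IBB flanked by EYFP and cerulean), 50 nM, with compound 5 min, then 0.125 microM importin beta in PBS, 1 mM DTT, 0.02% Tween-20, 0.1% BSA. CFP/YFP ratio read after 45 min at room temperature; pre-read flags interference.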
MmCpn inh = M. maripaludis TRiC chaperonin inhibition; purified Mm-Cpn ATPase, ADP Transcreener TR-FRET; Potency, µM (highest dose often 76.9 µM), hits mostly inhibitors; 330,000 compounds, 0.031% hits; active means well fitted inhibition curve with a large enough effect; inconclusive means small, poorly fitted or top-dose-only effect; further: nearly all actives have a fitted effect of over 80% in size
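Inhibition of chaperonin ATP hydrolysis is measured as reduced ADP production, detected by competitive TR-FRET in which signal falls with ADP. Final enzyme 25 nM and ATP 10 uM, reacted 30 min at 37°C.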
Rango release inh = inhibition of RanGTP-driven Rango-importin beta dissociation; Biochemical FRET Rango-importin beta, RanGTP-induced dissociation; 340,000 compounds, 0.071% hits; Potency, µM (titrated, usually from 46.1 µM); further: nearly all actives have a fitted effect of over 45% in size
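FRET read at 45 min, room temperature: inhibitors block the CFP/YFP signal rise when RanGTP (0.6 uM Ran, 2 mM GTP, 0.2 uM RCC1) frees Rango (0.1 uM) from importin beta (0.25 uM). Pre-read after 5 min compound exposure flags interference.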
D3 antag = antagonists of human D3 dopamine receptor | max response, negative = inhibition, % | P35462 | 360,000 compounds, 2.5% hits | AID 652054 | D3R cells, DiscoveRx beta-arrestin luminescence, antagonist mode; hits give low values; in the data active means max response below about -50%; inconclusive means no clear call, values can overlap the other calls
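Cells expressing the human receptor were seeded at 1500 cells/well, incubated overnight at 37 degrees C in 5% CO2, then exposed to library compounds with dopamine controls for 90 minutes at 37 degrees C before luminescent detection.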
Each line names hits and unclear results; the compound was inactive in the other large screens. Hits are enriched below; roughly 2.9% of the tested compounds scored in any of these assays. Unless noted, the call rests on the fitted dose curve.

CC(=O)c1cccc(NC(=O)CN(c2cc(C)cc(C)c2)S(=O)(=O)c2c(C)noc2C)c1	none (no result: PTAP TSG101 blk, Rango complex inh, MmCpn inh, Rango release inh, D3 antag)
C[N+](C)(C)CC/C=C1/c2ccccc2CSc2ccccc21	none
COC(=O)CCc1sc(Nc2ccc(OC)cc2)nc1-c1ccc(OC)cc1	none (no result: PTAP TSG101 blk, Rango complex inh, MmCpn inh, Rango release inh, D3 antag)
C=CCN(CC=C)Cc1c(O)ccc2c1oc(=O)c1ccccc12	Rango complex inh inconclusive, D3 antag -62.5 (no result: MmCpn inh)
CC(C)C[C@H]1CN=C(Nc2ccccc2)N1CCCC1CCCC1	D3 antag -51.3
COc1ccc(OC)c(N2C(=O)CC(Cc3cc(C)cc(C)c3)C2=O)c1 (stereo unspecified)	D3 antag -192
COc1ccccc1N1CCN(S(=O)(=O)CCNC(=O)COc2ccccc2)CC1	none (no result: PTAP TSG101 blk, Rango complex inh, MmCpn inh, Rango release inh)
CCN(CC)c1nc(NN)nc(Nc2ccc(C)c(Cl)c2)n1	D3 antag -79 (no result: MmCpn inh)
CCOC(=O)COc1c(OC)cc(Cl)cc1C1Nc2ccccc2C(=O)N1c1ccccc1 (stereo unspecified)	D3 antag -58.9
CCOC(=O)C1(Cc2cccc(F)c2)CCN(C(=O)C2CCCO2)CC1 (stereo unspecified)	none
COc1ccc(Cl)cc1NC(=O)c1cc2c(=O)n3ccccc3nc2s1	none (no result: PTAP TSG101 blk, Rango complex inh, MmCpn inh, Rango release inh, D3 antag)
CCC1CCCCN1S(=O)(=O)c1ccc(C(=O)Nc2nnc(-c3cccs3)o2)cc1 (stereo unspecified)	D3 antag -75
CCOC(=O)C(c1ccccc1)C(Nc1cc(C(F)(F)F)cc(C(F)(F)F)c1)c1ccccn1 (stereo unspecified)	DRD3 agonist 38
COc1cccc(NC(=S)N(CCCN2CCC(C)CC2)Cc2cccs2)c1	D3 antag -84
O=C(O)c1ccc(Sc2nnnn2-c2ccccc2)c([N+](=O)[O-])c1	Rango complex inh inconclusive, D3 antag -63.7
CCOC(=O)c1cc(C)n(CC2CCC(C(=O)Nc3ccc(C)cc3)CC2)c1C (stereo unspecified)	none (no result: PTAP TSG101 blk, Rango complex inh, MmCpn inh, Rango release inh, D3 antag)
COc1ccc(C(=O)NC(=S)Nc2cc3oc4ccccc4c3cc2OC)cc1	DRD3 agonist 31
Cc1nnc(NC(=O)c2ccc(S(=O)(=O)N3CC(C)OC(C)C3)cc2)o1 (stereo unspecified)	none
CN(CCO)c1cc(NCCCN2CCC(Cc3ccccc3)CC2)c2nonc2c1[N+](=O)[O-]	D3 antag -75
Cc1ccc(C(C)C)c(OCCCN(C)Cc2ccccc2)c1	D3 antag -61
CC1CCc2nc3ccccc3c(C(=O)OCC(=O)NC3CCS(=O)(=O)C3)c2C1 (stereo unspecified)	none
O=C(Nc1cccc(Br)c1)Oc1cccc2cccnc12	D3 antag -83.0 (no result: PTAP TSG101 blk, Rango complex inh, MmCpn inh, Rango release inh)
c1ccc(C(c2ccccc2)c2noc(CN3CCN(CC4CC4)CC3)n2)cc1	D3 antag -63
CCN1CCN(CC(=O)N2N=CCC2c2ccccc2)CC1 (stereo unspecified)	D3 antag -50.6
CCCC(=O)Nc1nc2c(s1)CC(C(C)(C)C)CC2 (stereo unspecified)	none (no result: PTAP TSG101 blk, Rango complex inh, MmCpn inh, Rango release inh, D3 antag)
CC(/C=C/C=C(\C)C(=O)O[C@@H]1O[C@H](CO[C@@H]2O[C@H](CO)[C@@H](O)[C@H](O)[C@H]2O)[C@@H](O)[C@H](O)[C@H]1O)=C\C=C\C=C(C)\C=C\C=C(/C)C(=O)O[C@@H]1O[C@H](CO[C@@H]2O[C@H](CO)[C@@H](O)[C@H](O)[C@H]2O)[C@@H](O)[C@H](O)[C@H]1O	none (no result: PTAP TSG101 blk, Rango complex inh, MmCpn inh, Rango release inh, D3 antag)
CC(C(=O)NCc1ccccc1F)n1ccc2cc(S(=O)(=O)N3CCCC3)ccc21 (stereo unspecified)	none (no result: PTAP TSG101 blk, Rango complex inh, MmCpn inh, Rango release inh, D3 antag)
Cc1ccc(Cc2cnc(N3C(=N)SC(c4ccccc4)C3=O)s2)cc1 (stereo unspecified)	none
Cc1cc(Br)cn2c(Cc3ccccc3)c(-c3cccc(Cl)c3)nc12	D3 antag -60 (no result: PTAP TSG101 blk, Rango complex inh, MmCpn inh, Rango release inh)
CNCCC=C1c2ccccc2CCc2ccccc21	D3 antag -91
Cc1ccc(C(NC(=O)C2CCN(Cc3ccc(Cl)c(Cl)c3)CC2)c2ccccn2)cc1 (stereo unspecified)	none (no result: PTAP TSG101 blk, Rango complex inh, MmCpn inh, Rango release inh)
O=C(NCC(c1ccco1)N1CCN(c2ccccc2F)CC1)c1cccs1 (stereo unspecified)	none
COC(=O)C1=CN(c2ccc(OC)cc2)C=C(C(=O)OC)C1c1ccc(C)c([N+](=O)[O-])c1	none
COc1ccc(-c2ccc(OC)c([C@H]3[C@H]4C=CC[C@@H](C)[C@@H]4C(=O)N3Cc3ccccc3)c2)cc1	Rango release inh inconclusive, D3 antag -52.1
CC(=O)Nc1cccc(-c2ccnc3c2CC(C(=O)Nc2ccc4c(c2)OCO4)O3)c1 (stereo unspecified)	D3 antag -54.9 (no result: PTAP TSG101 blk, Rango complex inh, MmCpn inh, Rango release inh)
COc1ccc(CCC(C)Nc2ccccc2F)cc1 (stereo unspecified)	none
CCOc1ccc(NC(=O)c2ccc3c(c2)nnn3C2CCCC2)cc1	none (no result: PTAP TSG101 blk, Rango complex inh, MmCpn inh, Rango release inh, D3 antag)
O=S1(=O)C=C(Sc2nc3cc(Cl)ccc3o2)c2ccccc21	D3 antag -77
CSc1cccc(NC(=S)N(CCC(C)C)C2CCN(C(C)C)CC2)c1	D3 antag -85
CCN(CC)CCNC(=O)c1ccc(N2CCCCC2)c(NS(=O)(=O)c2ccc(C)cc2)c1	D3 antag -82
O=[N+]([O-])c1cc(S(=O)(=O)Nc2ccccc2)ccc1-n1nnc2ccccc21	D3 antag -61.5
CCc1c(C)c(C#N)c2nc3ccccc3n2c1NC	Rango complex inh inconclusive, Rango release inh inconclusive
CN1CCCC(n2nc(Cc3ccc(Cl)cc3)c3ccccc3c2=O)CC1 (stereo unspecified)	D3 antag -53.7 (no result: MmCpn inh)
CCc1ccc(NC(=O)CSc2ccc(-c3cccs3)nn2)cc1	none (no result: PTAP TSG101 blk, Rango complex inh, MmCpn inh, Rango release inh, D3 antag)
CCc1ccc(CN2C(=O)c3ccccc3C2C(=O)NCCc2ccc(OC)c(OC)c2)cc1 (stereo unspecified)	none (no result: PTAP TSG101 blk, Rango complex inh, MmCpn inh, Rango release inh, D3 antag)
CC(C)(CN1CCN(Cc2ccccc2)CC1)NS(=O)(=O)c1ccc(Cl)cc1	D3 antag -61.5
COc1cccc(NC(=O)C2CCN(c3nnc(-n4c(C)ccc4C)s3)CC2)c1	none (no result: PTAP TSG101 blk, Rango complex inh, MmCpn inh, Rango release inh, D3 antag)
Cc1cccc(OCC(=O)Nc2ccc(Cl)c(-c3nc4ccccc4[nH]3)c2)c1	none (no result: PTAP TSG101 blk, Rango complex inh, MmCpn inh, Rango release inh, D3 antag)
C=CCN(CC=C)Cc1cc(=O)oc2ccc3ccccc3c12	none (no result: PTAP TSG101 blk, Rango complex inh, MmCpn inh, Rango release inh)
COc1cccc(/C=C2/CCC(CN(C)C)C2=O)c1 (stereo unspecified)	D3 antag -69 (no result: MmCpn inh)
Cc1ccc(NC(=S)N(CCCN2CCN(C)CC2)Cc2cccs2)cc1C	none
CC(=O)c1c(C)oc2ccc(OCc3ccccc3)cc12	none
CCSc1nc(-c2ccccc2)nc2c1CCCC2	none
S=c1[nH]nc(-c2cccs2)n1/N=C/c1cn(-c2ccccc2)nc1-c1cccs1	DRD3 agonist 30
O=C(Nc1c(Cl)cccc1Cl)Oc1cccc2cccnc12	D3 antag -51.5 (no result: PTAP TSG101 blk, Rango complex inh, MmCpn inh, Rango release inh)
COc1ccc(C(NC(=O)C2CCN(CCCc3ccccc3)CC2)c2ccccn2)cc1 (stereo unspecified)	none (no result: PTAP TSG101 blk, Rango complex inh, MmCpn inh, Rango release inh)
CC(=O)c1cccc(-c2ccnc3c2CC(C(=O)NCc2ccco2)O3)c1 (stereo unspecified)	D3 antag -70.4 (no result: PTAP TSG101 blk, Rango complex inh, MmCpn inh, Rango release inh)
Cc1ccc(Cc2c(-c3ccccc3)nc3c(C)cc(Br)cn23)cc1	none (no result: PTAP TSG101 blk, Rango complex inh, MmCpn inh, Rango release inh)
